The text below walks through data of PubChem BioAssay (NCI).

This is part of a sample that, as a whole, favours compounds with a hit. Of some 83,000 tested, about 20% had one in any assay.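 Cells were grown in 96-well plates and exposed to the test compound at a single concentration for 48 hours; results are reported as percent growth, with values below 10 considered active.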 Values without a mark were called inactive. Calls of active or inactive are those of the source.

Common to all, as to assay: NCI-60 one-dose screen, 48 h (100 = growth as untreated, 0 = no growth, -100 = all killed)
Settings in all cases: 10 µM unless noted

Assay [1] relates to SR leukemia.
Assay [2] relates to RPMI-8226 leukemia.
Assay [3] deals with OVCAR-8 ovarian.
The test system of assay [4] is OVCAR-5 ovarian.
Assay [5] deals with OVCAR-4 ovarian.
Assay [6] concerns SK-OV-3 ovarian.
Assay [7] relates to IGROV1 ovarian.
The subject of assay [8] is OVCAR-3 ovarian.
The test system of assay [9] is HS 578T breast.
Assay [10] deals with NCI/ADR-RES ovarian.
The test system of assay [11] is T-47D breast.
Assay [12] deals with BT-549 breast.
Assay [13] has as its system MDA-MB-435 melanoma.
The test system of assay [14] is SW-620 colon.
For assay [15], the system named is MCF7 breast.
The subject of assay [16] is HCT-116 colon.
The subject of assay [17] is HCC-2998 colon.
Assay [18] relates to KM12 colon.
The subject of assay [19] is MDA-MB-468 breast.

Turning to `O=C(/C=C/Nc1ccc(Cl)cc1)c1ccc2c(c1)Nc1ccccc1S2`, the growth in assay [1] was 58.1%; in assay [2], 62.3%; in assay [3], 12.4%; in assay [4], 83.4%; in assay [5], 2.72% (active); in [6], 20.7%. The growth in assay [7] is 39.5%; in [8], 61.5%; in assay [9], 8.24% (active); in [10], 25.7%; in assay [11], 62.1%; in assay [12], 24.6%. Moreover, the growth in assay [13] is 55.1%; in [14] it was 54.8%; in assay [15], 40.1%; in assay [16] it was 39.2%; in assay [17] it was 44.2%; in [18], 69.3%. Also, the growth in [19] was 43.4%.

Regarding `COc1ccc(NC(=O)Nc2ccc(OCc3ccc(F)cc3)cc2)cc1`, the growth in assay [1] was 78.7%; in assay [2], 88.7%; in assay [3], 40.2%; in assay [4] it was 72.9%; in assay [5], 20%; in assay [6], 76.2%. Also, the growth was 78.1% in [7]; 58.5% in [8]; 29.4% in assay [9]; 51.2% in assay [10]; 84.7% in assay [11]; 84.9% in [12]. Besides, the growth is 83% in assay [13]; 73.6% in [14]; 57.6% in assay [15]; 58.1% in [16]; 90.8% in assay [17]; 93.3% in [18]. For the same compound, in assay [19], the growth was 77.5%.

`COc1cc2oc(-c3cccc(C(=O)Nc4ccc(Cl)cc4)c3)cc(=O)c2c(OCCNC(=O)[C@@H](N)CCC(=O)O)c1OC`: the growth in assay [1] is 42.7%; in [2], 25.5%; in [3], 73.7%; in [4] it was 76.9%; in assay [5], 91.9%; in assay [6], 88.8%. In addition, the growth in assay [7] is 62.9%; in [8] it was 113%; in assay [9], 88.9%; in assay [10], 97.4%; in [11] it was 73.7%; in assay [12], 84.5%. Further, the growth in assay [13] is 88.6%; in assay [14], 106%; in assay [15], 61%; in assay [16] it was 58.7%; in [17], 115%; in assay [18], 93.2%. Moreover, the growth in assay [19] is 74.5%.

`C#C[C@]1(O)CC[C@H]2[C@@H]3CC=C4c5sc(-c6ccc(O)c(O)c6)nc5CC[C@]4(C)[C@H]3CC[C@@]21C`: the growth in [1] was -25.7% (active); in assay [2], -50.4% (active); in assay [3] it was -77.3% (active); in [4], -87% (active); in [5] it was -68.1% (active); in assay [6], -78.2% (active). Further, the growth is -67.4% (active) in assay [7]; -56.3% (active) in assay [8]; -32.6% (active) in assay [9]; -27.2% (active) in assay [10]; -25.7% (active) in assay [11]; -93.3% (active) in assay [12]. The growth is -62.3% (active) in assay [13]; -76.6% (active) in assay [14]; -72.8% (active) in [15]; -88.8% (active) in assay [16]; -83.9% (active) in [17]; -76.3% (active) in assay [18]. Besides, the growth in assay [19] was -71.7% (active).

As for `COc1ccc(NC(=O)[C@H](C)N)cc1C(=O)Nc1cccc(C2CC(=O)c3c(cc(OC)c(OC)c3OC)O2)c1` (some centres not stated), the growth in assay [1] is 63.8%; in assay [2] it was 55.3%; in assay [3], 68.8%; in [4] it was 104%; in assay [5] it was 81.7%; in [6], 146%. In addition, the growth in assay [7] is 98.7%; in [8], 91.9%; in assay [9], 95.8%; in [10], 86.1%; in assay [11], 53.7%; in assay [12], 67.3%. Further, the growth is 93.2% in assay [13]; 99.4% in assay [14]; 72.1% in assay [15]; 93.9% in assay [16]; 109% in [17]; 87% in assay [18]. Further, the growth in [19] was 76.1%.

For the compound `O=C(O)Cn1c(O)c(/C=C2/C=c3cc4c(cc3=NC2=O)OCCO4)sc1=S`, the growth is 89.2% in [1]; 98.2% in assay [2]; 110% in [3]; 112% in assay [4]; 109% in assay [5]; 129% in assay [6]. The growth in assay [7] was 114%; in assay [8], 110%; in assay [9] it was 107%; in assay [10], 103%; in assay [11], 104%; in assay [12], 104%. For the same compound, the growth in [13] was 102%; in assay [14] it was 113%; in [15], 86.3%; in assay [16], 103%; in [17] it was 109%; in [18], 104%. Further, the growth in [19] was 111%.

With `CC(=O)/C=C/c1cccc2c1C(=O)NC(C)(c1cc3cc(Br)ccc3oc1=O)N2` (configuration not stated), the growth is -0.625% (active) in assay [1]; 2.71% (active) in assay [2]; 24.9% in [3]; 30.8% in [4]; 27.2% in assay [5]; 52.6% in assay [6]. Also, the growth was 25.3% in [7]; 28.1% in assay [8]; 46.6% in assay [9]; 32.9% in assay [10]; 32% in assay [11]; -8.15% (active) in assay [12]. In addition, the growth was 42.3% in assay [13]; 32.3% in assay [14]; 13.4% in [15]; 15.1% in [16]; 23.3% in assay [17]; 25.3% in assay [18]. For the same compound, the growth in [19] was -6.53% (active).

For `COc1cc(/C=C/C(=O)c2ccccc2)ccc1Oc1nc(Nc2ccc(F)cc2)nc(N(C)C)n1`, the growth in assay [1] was 1.38% (active); in assay [2] it was -8.57% (active); in assay [3] it was 22.1%; in assay [4], 49.1%; in assay [5], 27.7%; in assay [6], 79.7%. In addition, the growth in assay [7] is 48.8%; in assay [8], 39.4%; in assay [9] it was 36.2%; in assay [10] it was 11.3%; in assay [11] it was 13%; in assay [12], -6.57% (active). Besides, the growth in [13] was 24.9%; in [14], -0.837% (active); in assay [15] it was 5.96% (active); in [16] it was -83.1% (active); in [17], 59%; in assay [18] it was 40.8%. Moreover, the growth in [19] was 21.5%.
